135 variants from the emibetuzumab library of Makowski et al. (2022) can be followed below.

B1: VH:VL chains; a variant is named by its letters at X, in order (parent)
chain 1: QVQLVQSGAEVKKPGASVKVSCKASGYTFTDYXMHWVRQAPGQGLEWMGXVNPNXXXTTYNQKFEGRVTMTTDTSTSTAYMELRSLRSDDTAVYYCARXNXLDXWGQGTTVTVSS
chain 2: DIQMTQSPSSLSASVGDRVTITCSVSSSVSSIYLHWYQQKPGKAPKLLIYSTSNLASGVPSRFSGSGSGTDFTLTISSLQPEDFATYYCQVYSGYPLTFGGGTKVEIK

The list shows a part of the results. No count for the full screen is at hand.

This assay covers variants of B1. Put plainly: yeast display scFab, FACS + sequencing. The settings on record: with MET. Put shortly:
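Antigen binding was called positive for sequences present in both antigen-positive samples and negative for those present only in the input. These calls came from deep sequencing, in two replicates, of round-3 sorted and input populations from a heavy-chain CDR mutant scFab yeast surface library. The library was first enriched twice magnetically on HGFR-Fc-coated Protein A beads and then by FACS, gating the top 50% antigen-positive cells after 3 h labelling at room temperature with 1 nM HGFR-Fc plus anti-Myc in PBSB with 1% milk.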
YRRGGAAS: the antigen binding call is “binds”.
In the case of FRRGGAAS, the antigen binding call is on record as “binds”.
On to VRRGGAAS, for which the antigen binding call is “binds”.
Regarding VKGAGAAS, the antigen binding call is “no binding”.
VRRTSAAS: the antigen binding call is “no binding”.
For DEGGTAGA, the antigen binding call is reported as “no binding”.
In the case of FRRRGSLV, the antigen binding call is given as “binds”.
Regarding YRRGGSWV, the antigen binding call is listed as “binds”.
For FGRRGAGV the value was “no binding”.
Consider YRRRGYLV, for which the antigen binding call is on record as “no binding”.
In the case of YRRRGSLV, the antigen binding call is recorded as “binds”.
As for YRRRGSVV, the antigen binding call is reported as “binds”.
On to YGETGFWY, for which the antigen binding call is “no binding”.
The value for DKTKSDWV was “no binding”.
For VAREGDLA the value was “no binding”; for AARADDVY, “no binding”; for YRRRGSWV, “binds”.
On to YRRRGAWV, for which the antigen binding call is reported as “binds”.
Turning to VRRGGAWV, the antigen binding call is “no binding”.
As for YRRGGAWV, the antigen binding call was “binds”.
Turning to VRRRGSWV, the antigen binding call is given as “binds”.
For the variant VTEEGSWV, the antigen binding call was “no binding”.
Regarding VRGAGSWV, the antigen binding call is reported as “no binding”.
As to DEGKDDVA, the antigen binding call is listed as “no binding”.
Take DTGGGDAY: the antigen binding call is recorded as “no binding”.
DTTEASLV: the antigen binding call is on record as “no binding”.
DRGRDDVA: the antigen binding call is “no binding”.
As to FRGRDSVA, the antigen binding call was “binds”.
As for FRGRSSVA, the antigen binding call is “binds”.
As for FRGRDFVA, the antigen binding call is “no binding”.
For DTGTSDLY, the antigen binding call was “no binding”.
On to FARAGDWV, for which the antigen binding call is “no binding”.
As to FRAGDAGV, the antigen binding call was “binds”.
For the variant FEATAAGS, the antigen binding call is “no binding”.
In the case of VRAGDAGV, the antigen binding call was “no binding”.
With FRARGAGV, the antigen binding call is given as “binds”.
Take FRAGGAGV: the antigen binding call is reported as “binds”.
As to FRAGGVGV, the antigen binding call was “no binding”.
For FEAGDDGV the value was “no binding”; for FRARGAGS, “binds”.
For VKGRADWV, the antigen binding call is listed as “no binding”.
Regarding FRAGGSSV, the antigen binding call is reported as “binds”.
On to YRGRSAGY, for which the antigen binding call was “binds”.
With YRGRTAAF, the antigen binding call is given as “binds”.
On to YRGRTAAY, for which the antigen binding call is “binds”.
On to YRERAAGY, for which the antigen binding call is “binds”.
Turning to SAGRSDLV chain 1 R67H, the antigen binding call is reported as “no binding”.
Regarding SEARSDWV, the antigen binding call is recorded as “no binding”.
Consider AARADAGA, for which the antigen binding call was “no binding”.
The value for YRTRDAGY was “binds”.
For YRGRSAAY the value was “binds”; for YRGRTAAD, “binds”.
For YRTRDDLY, the antigen binding call is “no binding”.
For YGKRDASY the value was “no binding”; for YTKETAAD, “no binding”; for YRGRSASY, “binds”.
In the case of FKGRSASY, the antigen binding call is given as “no binding”.
On to DKGGAVWT, for which the antigen binding call is “no binding”.
Consider SEARSSSA, for which the antigen binding call was “no binding”.
Consider DTTKGDVV, for which the antigen binding call was “no binding”.
The value for DEGGTSSA was “no binding”.
For the variant DTTRADVD, the antigen binding call is “no binding”.
Regarding DTTKSSSS, the antigen binding call is “no binding”.
With DRGGDSSS, the antigen binding call is given as “binds”.
On to DRGGDSLD, for which the antigen binding call is listed as “no binding”.
As for DATGGSSS, the antigen binding call is listed as “no binding”.
Take DRTGDSSS: the antigen binding call is “binds”.
For the variant DRGGDDGS, the antigen binding call is “no binding”.
In the case of DKGGSDVV, the antigen binding call was “no binding”.
On to STRGADAV, for which the antigen binding call was “no binding”.
Take DKEEADGV: the antigen binding call is given as “no binding”.
Take FRTGDAWV: the antigen binding call is given as “binds”.
The value for FRTGDDWV was “no binding”; that for FRTGDDLV was “no binding”; that for FRAGSAVV was “binds”.
With VATGDSLV, the antigen binding call is listed as “no binding”.
For FRAGGAWV the value was “binds”; for FRTGDSLV, “binds”; for SKTKSDVV, “no binding”.
With SAREGSSA, the antigen binding call is listed as “no binding”.
Take DEARGAGD: the antigen binding call is “no binding”.
For FRRGGAVV the value was “binds”.
For FRTKGAWV, the antigen binding call is “binds”.
In the case of FATKGAWV, the antigen binding call was “no binding”.
Turning to FRGRDVVV, the antigen binding call is recorded as “no binding”.
As for FRRGGAWV, the antigen binding call is listed as “binds”.
For the variant AARETVGA, the antigen binding call is recorded as “no binding”.
As for STAESDLD, the antigen binding call was “no binding”.
Consider YRGRGFGS, for which the antigen binding call is “binds”.
As for YAGRGFGF, the antigen binding call is reported as “no binding”.
YAGRSFGS: the antigen binding call was “no binding”.
Take YRGRGFGY: the antigen binding call was “binds”.
Regarding YRGRGFAS, the antigen binding call is recorded as “binds”.
For YRGRGFGF, the antigen binding call is on record as “binds”.
On to YAAAAFGY, for which the antigen binding call was “no binding”.
As to DAGGGAVV, the antigen binding call is recorded as “no binding”.
In the case of YATGDDVA, the antigen binding call is “no binding”.
Turning to DGGGNDLV, the antigen binding call was “no binding”.
For VATRGYLV the value was “no binding”.
Consider AARADDVD, for which the antigen binding call is on record as “no binding”.
The value for SRGKSFGS was “no binding”; that for YRGKGFGS was “binds”.
As for YRGRGVGF, the antigen binding call is recorded as “binds”.
For DEGKGFGS, the antigen binding call is “no binding”.
For YAKEGDGV, the antigen binding call was “no binding”.
Take VGKGDDAA: the antigen binding call is given as “no binding”.
Regarding YRGRGSSF, the antigen binding call is reported as “binds”.
In the case of YRGRGASF, the antigen binding call is “binds”.
The value for YTTGSASF was “no binding”.
For the variant VRTEDASF, the antigen binding call is “no binding”.
The value for FRTGDSAS was “binds”; that for FRTGDAVF was “binds”; that for FRTGDDSF was “no binding”.
Regarding FRTGDAVS, the antigen binding call is reported as “binds”.
With VTGGDSLV, the antigen binding call is “no binding”.
As for FKTRDFAY, the antigen binding call was “no binding”.
For VEKEGDVY the value was “no binding”.
The value for DATGGASD was “no binding”; that for YRRGGYVD was “no binding”.
Consider YKRRSSVF, for which the antigen binding call is reported as “binds”.
Turning to YRAGGYVD, the antigen binding call was “binds”.
The value for YRAGGYVF was “binds”.
For the variant AKGEDSVF, the antigen binding call is reported as “no binding”.
Regarding YRRRGYVF, the antigen binding call is recorded as “binds”.
SEARSSSF: the antigen binding call is “no binding”.
As for YRRRGAVF, the antigen binding call is “binds”.
YRRRGSVF: the antigen binding call was “binds”.
As for VAGGAYLY, the antigen binding call is listed as “no binding”.
The value for DTATADWA was “no binding”; that for FRAGGAAV was “binds”.
Turning to FRARGAAV, the antigen binding call is given as “binds”.
On to YGARNAAV, for which the antigen binding call is listed as “no binding”.
For YRARSAAV the value was “binds”; for YAARGAAV, “no binding”.
The value for FRRGDAAV was “binds”.
